# Assay results as given in PubChem BioAssay AID1053144 (Broad Institute, 2014).
# Out of some 3,400 compounds screened, about 160 (4.7%) were called active.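 Rule for the calls: active = fitted curve reaches 30% activation at a concentration no higher than the top valid tested dose, luminescence rising; inconclusive = no clear call, values can overlap the other calls; inactive = signal moving opposite to the expected increase, plus the rest.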 Not all results are given here. Results with a measured potency or affinity are listed apart.
# Assay: TCF/LEF reporter activation in neural progenitors – cell-based, iPS-derived NPC, luciferase, Wnt3a, cherry-pick, dose response (AID 1053144);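 note: Wnt3a stimulus is conditioned medium from Wnt3a-transfected mouse L cells at 5% in well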
# Details: Wnt3a EC25, 24 h; series mostly up to 26 µM
row,Structure (SMILES),activation
1,Cc1ccc(NC(=O)CSc2nccn2Cc2ccco2)c(C)c1,inactive
2,CCC(=O)NCCc1nc2cc(NC(=O)c3ccc(Cl)cc3)ccc2n1C,inactive
3,Cn1c(CCNC(=O)c2ccco2)nc2cc(NC(=O)c3ccccc3)ccc21,inactive
4,Clc1ccccc1Nc1nc(-c2cccnc2)cs1,inactive
5,Nc1ccccc1-n1cccc1,inactive
6,Cc1ccc(S(=O)(=O)N2CCCC(C(=O)Nc3ccc(NC(=O)c4ccccn4)cc3)C2)cc1 (stereo not given),inactive
7,Oc1ccc(-c2csc(Nc3ncccn3)n2)c(O)c1,inactive
8,COc1ccc(-c2nc3n(c2C)Cc2ccccc2-3)cc1,inactive
9,Clc1ccc(-c2nc3n(n2)Cc2ccccc2-3)cc1,inactive
10,Cn1c(-c2ccc(F)c(F)c2)cc2onc(-c3ccccc3)c2c1=O,inactive
11,NC(=O)C1CCN(C(=O)c2cc3c(s2)CCCCC3)CC1,inactive
12,O=C(Nc1nc(-c2ccc3c(c2)OCCO3)cs1)C1CCCC1,inactive
13,O=C(Nc1nc(-c2nc3ccccc3s2)cs1)C1CC1,inactive
14,CC(C)(C)c1ccc(NC(=O)c2ccccc2)c([N+](=O)[O-])c1,inactive
15,O=C(Nc1ccc2c(c1)OCO2)Nc1ccccn1,inactive
16,Cc1ccc(CNC(=O)c2ccc(Cn3cc(-c4ccc(C)cc4)nc3-c3ccncc3)cc2)cc1,inactive
17,Clc1ccc(-c2cc(-c3ccccc3)on2)cc1,inactive
18,Nc1nc(-c2cc(-c3ccccc3)no2)cs1,inactive
19,Cc1ccc(OCC(=O)Nc2ccccc2F)cc1,inactive
20,COc1cccc(OCC(=O)Nc2ccccc2C(N)=O)c1,inactive
21,Cc1cc(C)c(C#N)c(N2CCSCC2)n1,inactive
22,O=C(Nc1ncccc1O)c1ccc2ccccc2c1,inactive
23,O=C(Nc1ccc(Cl)cc1Cl)c1ccc2c(c1)OCCO2,inactive
24,O=C(Nc1cccnc1)c1ccc(Oc2ccccc2)cc1,inactive
25,Cc1nc(NC(=O)c2ccc3c(c2)OCCO3)ccc1Br,inactive

row,Structure (SMILES),activation
1,O=C(Nc1ccccc1F)c1ccc2c(c1)OCO2,inactive
2,NC(=O)c1ccccc1NC(=O)c1ccc2c(c1)OCO2,inactive
3,COCCn1c(C)cc(C(=O)CSc2nc3ccccc3c(=O)n2Cc2ccco2)c1C,inactive
4,Nc1cc([N+](=O)[O-])ccc1OCc1ccccc1,inactive
5,O=C(Nc1cc2c(cc1Br)OCCCO2)c1ccccc1,inactive
6,C/C(=C\c1ccccc1)C(=O)NCCc1ccccc1,inactive
7,CN(CCO)C(=O)c1ccc(-c2nn(C)c(=O)c3ccccc23)cc1,inactive
8,O=C(Nc1ccc2c(c1)CCC2)c1cccs1,inactive
9,O=C(Nc1cccc(F)c1)Nc1ccc2c(c1)CCC2,inactive
10,O=C(CCNC(=O)c1ccc(Cl)cc1)NC1CCCCCC1,inactive
11,CCOc1cc(/C=N/NC(=O)CSc2nnc(C)s2)ccc1OCc1ccccc1Cl,inactive
12,O=c1c2ccccc2oc2cc(-c3ccc4cc[nH]c4c3)ccc12,inactive
13,O=c1oc(CCO)cc2ccc(-c3ccc4[nH]ccc4c3)cc12,inactive
14,CC1CCc2c(sc(/N=C/c3ccco3)c2C(N)=O)C1 (stereo not given),inactive
15,Fc1ccc2cc(-c3ccccc3F)ncc2c1,inactive
16,Cc1cc(NC(=O)c2ccc(OCC3CCCO3)cc2)ccc1Br (stereo not given),inactive
17,O=C(CSc1nc2ccccc2c(=O)n1NC(=O)c1ccccc1)c1ccc(Cl)cc1,inactive
18,O=c1c2ccccc2nc2c3ccccc3c(NCc3ccccn3)nn12,inactive
19,Cn1cccc1C(=O)OCC(=O)Nc1ccc2c(c1)OCCO2,inactive
20,Cc1ccccc1Cn1nnc(C(=O)Nc2ccc3c(c2)OCCO3)c1N,inactive
21,Fc1ccccc1-c1nc2ccccc2[nH]1,inactive
22,CCOC(=O)c1sc(=NC(=O)c2ccc(C)cc2)n(C)c1C,inactive
23,CCOC(=O)c1sc(=NC(=O)c2ccccc2)n(C)c1C,inactive
24,NC(=O)c1cc(Cl)ccc1OCC(=O)Nc1ccc2c(c1)OCO2,inactive
25,Oc1ccccc1/C=N/Nc1cccc2cccnc12,inactive

row,Structure (SMILES),activation
1,O=C(O)c1ccc(N/N=C/c2cccc3cccnc23)cc1,inactive
2,Cc1ccc(C(=O)Nc2cccc(C(=O)N3CCOCC3)c2)cc1,inactive
3,Cn1cccc1C(=O)OCC(=O)N1CCc2ccccc21,inactive
4,COC(=O)N=Nc1c(O)[nH]c2ccc(Br)cc12,inactive
5,O=C(N=Nc1c(O)[nH]c2ccc(Br)cc12)c1ccco1,inactive
6,O=C1CCN(Cc2ccccc2)C=C1c1ccc2ccccc2c1,inactive
7,CC(C)=CC(=O)Nc1ccc(Cl)cc1,inactive
8,O=C(NCCc1cccc(Cl)c1)c1ccc2c(c1)OCO2,inactive
9,O=C(/C=C/c1ccco1)Nc1cccnc1Cl,inactive
10,Cc1ccc(-n2nc3ccc(NC(=O)/C=C/c4ccco4)cc3n2)cc1,inactive
11,COc1cccc(NC(=O)/C=C/c2ccco2)c1,inactive
12,O=C(/C=C/c1ccco1)Nc1cccnc1,inactive
13,COc1cccc(-c2cc(C(=O)N3CCCCCC3)no2)c1,inactive
14,COc1ccc(-c2cc3nc4n(c(=O)c3s2)CCCCC4)cc1,inactive
15,O=C(COc1ccc(F)cc1Cl)NC1CCCCCC1,inactive
16,COc1ccc2c(c1)-c1nc(NC(=O)c3ccco3)sc1CC2,inactive
17,COc1ccccc1C(=O)O/N=C(\N)c1ccccc1Cl,inactive
18,N/C(=N\OC(=O)c1ccco1)c1ccccc1,inactive
19,Cc1cccc(C(=O)O/N=C(\N)c2ccc(Cl)cc2)c1,inactive
20,N/C(=N\OC(=O)c1ccco1)c1cccnc1,inactive
21,COc1ccc(C(=O)O/N=C(\N)c2ccc(Br)cc2)cc1,inactive
22,COc1ccccc1C(=O)O/N=C(\N)c1ccccn1,inactive
23,COc1ccc(-c2cc(-c3ccc(C)cc3)n[nH]2)c(O)c1,inactive
24,NS(=O)(=O)c1ccc2nc(NC(=O)Nc3ccccc3F)sc2c1,inactive
25,Cc1ccc2[nH]c(-c3cccc(N)c3)cc2c1,inactive

row,Structure (SMILES),activation
1,O=C(/C=C/c1ccc(F)cc1)NCCC1=CCCCC1,inactive
2,CC(C)(C)c1ccc(NC(=O)c2ccc(=O)[nH]n2)cc1,inactive
3,COc1ccc2cc(-c3ccsc3)ncc2c1,inactive
4,O=C1CC(c2ccco2)CC2=C1C=Nc1ccccc1N2 (stereo not given),inactive
5,CC1(C)CC(=O)C2=C(C1)Nc1ccccc1NC2c1ccc2c(c1)OCO2 (stereo not given),inactive
6,O=C(NCCc1cccs1)c1ccc(Cl)c(Cl)c1,inactive
7,COc1ccccc1C1CC(c2cccs2)=Nc2ccccc2S1 (stereo not given),inactive
8,COc1ccc2oc(C(=O)Nc3ccc(C)cn3)c(C)c2c1,inactive
9,COc1cc(/C=N/Nc2ccccn2)ccc1O,inactive
10,COc1ccc(/C=N/Nc2nc3ccccc3o2)cc1O,inactive
11,Nc1[nH]n(-c2ccccc2)c(=O)c1N=Nc1ccccc1[N+](=O)[O-],inactive
12,COCCNC(=O)c1ccc2c(Cl)c3c(nc2c1)CCC3,inactive
13,CCOC(=O)c1c(C)[nH]c(C(=O)OCc2ccccc2)c1C,inactive
14,CCOC(=O)c1c(C)[nH]c(C(=O)OCC(=O)c2ccccc2)c1C,inactive
15,COc1ccc(N2CCN(c3ccc(NC(=O)/C=C\C(=O)O)cc3)CC2)cc1,inactive
16,CCOC(=O)N1CCC(N2CCCC(C(=O)c3cc(F)ccc3OC)C2)CC1 (stereo not given),inactive
17,Cc1ccc(-c2nn(-c3ccccc3)cc2C=O)o1,inactive
18,O=C(NCc1cccnc1)C(=O)Nc1nc2ccccc2s1,inactive
19,OCC1(CCOc2ccccc2)CCN(Cc2ccccc2C(F)(F)F)CC1,inactive
20,Nc1ccc2nc(NC(=O)C3CCCCC3)sc2c1,inactive
21,Cc1cc(/C=N/NC(=O)c2ccccc2F)c(C)n1-c1ccccc1,inactive
22,COc1ccc(CN2C(=O)c3cccc4cccc(c34)C2=O)cc1,inactive
23,COc1ccc(N2C(=O)c3ccccc3C2O)cc1 (stereo not given),inactive
24,O=C(c1cc2cc(F)ccc2[nH]1)N1CCc2ccccc21,inactive
25,Cc1ccnc2ccc(-c3nc4ccccc4o3)cc12,inactive

row,Structure (SMILES),activation
1,Cc1ccc(-c2nc3ccsc3c(=O)o2)cc1,inactive
2,COc1ccc(C2CC(=O)N(C)c3ccccc3S2)cc1OC (stereo not given),inactive
3,Clc1cccc(-c2ccc3ncnc(NCc4cccs4)c3c2)c1,inactive
4,O=c1cc(-c2ccccc2)oc2ccc(Cl)cc12,inactive
5,O=c1cc(-c2ccc3c(c2)OCCO3)oc2ccc(Cl)cc12,inactive
6,C/C(=N/NC(=O)c1ccco1)c1ccc(NC(=O)c2ccc(F)cc2)cc1,inactive
7,Cc1cccc(-c2nnc(-c3cccc4ccccc34)o2)c1,inactive
8,Cc1ccccc1-c1nnc(-c2cccc3ccccc23)o1,inactive
9,Nc1ccc(-c2nnc(-c3ccc(N)cc3)o2)cc1,inactive
10,Cc1ccc(NC(=O)N2CCC(c3ccccc3)C2)cc1C (stereo not given),inactive
11,O=C(Cc1nc2ccccc2[nH]c1=O)c1ccccc1,inactive
12,CCc1cc(C(=O)Cc2nc3ccccc3[nH]2)c(O)cc1O,inactive
13,CCc1ccc(C(=O)COC(=O)c2ccccc2OC)cc1,inactive
14,COc1ccc(-c2nnc(SCC(C)C)o2)cc1,inactive
15,COc1ccc(-c2nnc(SCC(=O)Nc3cccc(Cl)c3)o2)cc1,inactive
16,Cc1onc(C(=O)Nc2sc3c(c2C#N)CCCC3)c1[N+](=O)[O-],inactive
17,Cc1cc(NC(=O)c2cccc(F)c2)ncc1NC(=O)c1ccco1,inactive
18,O=C(/C=C/C=C/c1ccccc1)c1ccco1,inactive
19,Cc1ccc(N/C=C/C(=O)c2ccco2)c(O)c1,inactive
20,Cc1ccnc(NC(=O)c2cc3cc(F)ccc3s2)c1,inactive
21,CC(C)NC(=O)c1cc(-c2cccs2)on1,inactive
22,Cc1ccc(NC(=O)c2cc(-c3cccs3)on2)cc1C,inactive
23,CCc1cc(CNC(=O)CCc2nnc(CCCc3ccccc3)o2)on1,inactive
24,O=C(NC(=O)c1ccc(F)cc1F)Nc1ccc(Cl)cc1,inactive
25,Nc1ccc(O)c2c(=O)cc(-c3ccccc3Cl)oc12,inactive
